Assay results from PubChem BioAssay AID588852 (The Scripps Research Institute Molecular Screening Center, 2011).
Hit rate of the full screen: of about 360,000 compounds, about 4,600 (1.3%) were called active.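 The calls were made as follows: active = percent inhibition above its own plate's cutoff, namely the mean of that plate's compound wells plus 3 SD; inactive = the rest.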 Many of the other results were omitted from the sample, so actives are more common in it than they were.

Each compound was assayed against Muscarinic acetylcholine receptor M1 (Homo sapiens) (UniProt P11229) (assay: CHRM1 blockers of acetylcholine calcium response – CHO-K1 cells, Fluo-8 calcium fluorescence, 1536-well, primary screen (AID 588852;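 also: peak over basal fluorescence ratio during 140 s after agonist addition; 0% = ACh EC80 plus DMSO and 100% = DMSO alone without agonist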)). Details: CHO-K1 hM1, Fluo-8 calcium fluorescence, ACh EC80 antagonist; at 3 µM; hits give high values.
Muscarinic acetylcholine receptor M1 (Homo sapiens), sequence (P11229 whole entry, looked up): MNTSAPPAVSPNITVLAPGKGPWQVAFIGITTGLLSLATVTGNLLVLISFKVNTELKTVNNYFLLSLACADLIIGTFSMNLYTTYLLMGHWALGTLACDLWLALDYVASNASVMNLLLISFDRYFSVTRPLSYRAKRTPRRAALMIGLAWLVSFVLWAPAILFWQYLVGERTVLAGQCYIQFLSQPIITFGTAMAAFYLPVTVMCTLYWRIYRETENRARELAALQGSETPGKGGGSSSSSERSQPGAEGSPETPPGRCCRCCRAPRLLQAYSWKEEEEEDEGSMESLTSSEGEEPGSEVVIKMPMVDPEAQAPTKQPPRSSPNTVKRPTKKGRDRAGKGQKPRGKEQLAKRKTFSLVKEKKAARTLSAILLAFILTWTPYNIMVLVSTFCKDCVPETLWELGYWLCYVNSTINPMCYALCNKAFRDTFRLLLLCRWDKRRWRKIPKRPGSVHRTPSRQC

inhibition, active:
Cc1ccccc1OCC(=O)Nc1ccc(N2CCN(C(=O)C(C)C)CC2)c(Cl)c1 34.5%, CC1(C)CC(N2CCN(C(c3ccccc3)c3ccccc3)CC2)=CC(=[N+]2CCCCC2)C1 72.8%, CC(C)(C)N(CC#CCC(O)(c1ccccc1)C1CCCC1)CCO (centres undefined) 83.9%, Cc1c(CN2CCCC(C(=O)c3cccc(Cl)c3)C2)c(=O)n(-c2ccccc2)n1C (centres undefined) 27.6%, Cn1nccc1C(=O)NC1CCCc2c1cnn2-c1ccc(F)cc1F (centres undefined) 31.6%, CCC(=O)Nc1ccc2c(c1)nc(CCN1CCN(c3ccccn3)CC1)n2C 41.9%, O=C(Oc1ccc(-c2nnco2)cc1)c1ccc(F)c(S(=O)(=O)N2CCOCC2)c1 38.5%, COc1ccc(C[C@H]2CN3C(=NC[C@H]3C)N2CCNC(=O)CCC2CCCCC2)cc1 38.6%, Cc1ccc(C)c(N2CCN(C(=O)CCCCCn3c(=S)[nH]c4ccc(N5CCOCC5)cc4c3=O)CC2)c1 39.5%, Cc1ccc(C)c(S(=O)(=O)N2CCN(c3ncnc4sccc34)CC2)c1 34.7%, Cn1c(SCC(=O)N2CCCc3ccccc32)nc2ccccc2c1=O 31.9%

inhibition, inactive:
CC[C@@H](C)[C@@H]1CN([C@@H](C)CN2CCC[C@H]2CN2C(N)=NC[C@H]2C(C)C)C(=N)N1CCc1ccc(Cl)c(Cl)c1 16.5%, COc1ccccc1OCC(=O)Nc1c2c(nn1-c1ccc(F)cc1)CS(=O)(=O)C2 -12.4%, Cc1cccc(N2CCN(Cc3c(C)n(C)n(-c4ccccc4)c3=O)CC2)c1C 12.1%, CCOC(=O)C1=CC[C@@H](c2ccncc2)N(S(=O)(=O)c2ccc(C)cc2)C1 24.6%, CCCCOc1ccc(CON(C(C)=O)C(C)=O)cc1Cl 6.46%, COc1ccc(OC)c(-c2c(=O)n(OCc3ccccc3Br)c3ccccc3[n+]2[O-])c1 -8.89%, CCCCCCCCCCOC(=O)Cn1c(COc2ccc(C)cc2)[n+](C)c2ccccc21 30.8%, Cc1cc2nc(-c3ccc(Cl)cc3)c(Cc3cccc(F)c3)n2c(C)c1Br 0.42%, Cc1ccc(NC(=O)[C@H](Cc2ccccc2)NC(=O)CC[C@H]2O[C@@H](n3ccc(=O)[nH]c3=O)[C@H](O)[C@@H]2O)cc1C -1.88%, CC(=O)N1CCCc2cc(S(=O)(=O)CCC(=O)N3CCN(c4ccccc4)CC3)ccc21 -7.27%, CCOC(=O)[C@H]1Nc2ccc(Cl)cc2[C@@H]2[C@H]1C1CC(c3ccccc31)N2C(=O)OCc1ccccc1 (some centres undefined) 6.68%, CC1=C(C(=O)N2CCOCC2)CC(CC(=O)NCc2cccs2)C(=O)N1CCCN1CCCC1=O (centres undefined) 4.82%, CCc1ccc([C@@H]2CC(=O)[C@@H]3CN(S(=O)(=O)c4ccc(C)cc4)[C@H](c4ccc(Cl)cc4)C[C@@H]3N2S(=O)(=O)c2ccc(C)cc2)cc1 -3.63%, COCCNc1nc(NCc2ccc(NC(C)=O)cc2)c2sccc2n1 -8.59%, O=C(CSCc1ccc(Br)cc1)Nc1ccc(S(=O)(=O)N2CCCCCC2)cc1 4.8%, C=CCOC(=O)C1=C[C@@H](c2ccc3c(c2)OCO3)C[C@@H](OCCCCO)O1 -1.17%, C[C@H]1CN([C@@H](C)CO)S(=O)(=O)c2ccc(Br)cc2O[C@H]1CN(C)C(=O)c1cnccn1 -4.86%, Cc1ccc(N(Cc2cc3ccccc3[nH]c2=O)C(=O)c2cccs2)cc1 -3.76%, CCOCCCNS(=O)(=O)Cc1ccccc1 -12.6%, COc1ccc([N+](=O)[O-])cc1C1NN=C(c2cccc3ccccc23)S1 (centres undefined) -11%, Nc1ncnc2c1ncn2[C@@H]1O[C@H](C(=O)N2CCSC2)[C@@H](O)[C@H]1O -21.6%, CCC(C)C(CO)NC(=O)/C=C/[C@H]1O[C@@H](n2cnc3c(NC(=O)c4ccccc4)ncnc32)[C@H](O)[C@@H]1O (some centres undefined) 3.77%, O=C(c1ccco1)N1CCN(CCOc2ccccc2)CC1 -9.86%, COCCCNCCOCCOc1ccc(Cl)cc1Br -3.69%, O=C(Nc1ccc(S(=O)(=O)Nc2nccs2)cc1)c1cc(-c2ccncc2)nc2ccccc12 -10.5%, CC(=O)Nc1cc(-c2ccccc2N(C)C)cn2c(-c3ccc(F)c(Cl)c3)cnc12 -16.4%, CN(C)CCCCCN(C)Cc1cc2ccccc2o1 -3.73%, Cc1nc(-c2ccc(F)cc2)c(CC(=O)Nc2cccc(S(=O)(=O)N3CCOCC3)c2)s1 0.85%, CCCC[C@@H]1CN=C(N)N1CCc1cccc(F)c1 18.6%, CC(=O)Nc1ccc(NC(=O)CSc2nnnn2C2CCCCC2)cc1 -17.6%, O=C(c1cc(Cl)cc(Cl)c1)N1CCC(=O)N(C(COCc2ccccc2)Cc2ccccc2)CC1 (centres undefined) 7.3%, Cc1nc(NC(=O)CCC(=O)O)sc1C(=O)N(C)C 2.74%, CCNC(=S)N(CCN(CC)CC)Cc1cc2cc3c(cc2[nH]c1=O)OCCO3 -13%, COc1ccc(CN(C)C(=O)Cc2ccsc2)c(OC)c1OC -4.83%, Cc1ccc2nc(-c3ccco3)c(Cc3cccc(Cl)c3)n2c1 -5.65%, OC[C@@H]1CN(Cc2cccs2)C[C@H](n2cnc3c(NC4CCCC4)ncnc32)O1 -11.8%, CSc1nc2sc3c(c2c(=O)[nH]1)CCc1ccccc1-3 -1.53%, CCN(Cc1ccccc1)C(=O)CN1C(=S)NC(C)(C)CC1C (centres undefined) -5.27%, CC1=C(C(=O)N(C(C)C)C(C)C)CC(CC(=O)NCC2CCCCC2)C(=O)N1Cc1ccccc1 (centres undefined) -28.2%, C/C(=N\NC(=O)NC1CCCCC1)c1ccc(OC(F)F)cc1OC(F)F 3.51%, CC(=O)N1C[C@@H](CO)[C@@H](N(C)C(=O)c2ccco2)C[C@H]1c1ccccc1 30.9%, COc1ccc(CN2CCCC(C(=O)N3CCCCC3)C2)cc1 (centres undefined) 5.19%, COc1ccc(C(CNC(=O)c2cccc(S(=O)(=O)Nc3ccc(Br)cc3)c2)N(C)C)cc1 (centres undefined) -2.85%, CC(=O)Nc1ccc(C(=O)CSc2nnc(Cc3ccccc3)o2)cc1 -12.2%, NC(=O)c1ccc(NC(=O)COC(=O)C(Cc2ccccc2)NC(=O)c2ccccc2)cc1 (centres undefined) 0.83%, COc1ccc(-c2ccc(C(=O)NCCN3CCOCC3)c3occc23)c(C)c1 1.54%, Cc1c2cnn(CC(=O)NCc3ccccn3)c(=O)c2c(C)n1Cc1ccc(Cl)cc1 -7.49%, CCCCC(=O)N(C)c1c(CC)nc2c(OCc3ccc(Cl)cc3Cl)cccn12 23.1%
